Test [1] is described as follows: ATG_TCF_b_cat_CIS: Attagene CIS-FACTORIAL HepG2 Assay for human T-Cell-Factor with beta-catenin (TCF/b-cat) (AID 2282965). The conditions noted are these: HepG2 TCF/beta-catenin cis-reporter transcription, actives raise or lower the signal. The essentials: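 Endogenous TCF/LEF activity read as reporter transcript level via RT-PCR and capillary electrophoresis fluorescence in transfected HepG2, 24 h exposure; gain or loss of signal fitted against DMSO controls.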

Test [2] can be described thus: ATG_TAL_CIS: Attagene CIS-FACTORIAL HepG2 Assay for human TAL Basal Promoter (AID 2282966).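 Further: background control endpoint measuring basal TAL promoter reporter mRNA not a specific factor.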 The conditions noted are these: HepG2 Attagene cis-factorial TAL promoter reporter; actives raise or lower the signal. Summed up: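 Fluorescence of labelled reporter cDNA fragments, resolved by capillary electrophoresis, gave the readout. Human HepG2 liver cells carried transiently transfected cis-element reporter units and were treated for 24 hours; activity was fitted bidirectionally against DMSO.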

Test [3] in a line: ATG_TGFb_CIS: Attagene CIS-FACTORIAL HepG2 Assay for human Transforming Growth Factor (TGF) (AID 2282967). The conditions noted are these: HepG2 Attagene CIS TGFb reporter, mRNA transcription; actives raise or lower the signal. The essentials:
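HepG2 cells transiently transfected with cis-promoter-driven multiplexed reporter units; 24 h compound exposure. Reporter mRNA measured by RT-PCR, 6-FAM labeling, HpaI digestion and capillary electrophoresis; bidirectional fit versus DMSO baseline.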

Test [4] in a line: ATG_VDRE_CIS: Attagene CIS-FACTORIAL HepG2 Assay for human Vitamin D Receptor Element (VDRE) (AID 2282968). The conditions noted are these: HepG2 VDRE cis-reporter transcription, actives raise or lower the signal. Summed up:
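In transiently transfected HepG2 liver cells, gain or loss of reporter mRNA after 24 h exposure is scored relative to DMSO, using fluorescence detection by capillary electrophoresis of RT-PCR products.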

Test [5] addresses Nuclear receptor subfamily 1 group I member 3 (Homo sapiens) (UniProt Q14994). Description: ATG_CAR_TRANS: Attagene TRANS-FACTORIAL HepG2 Assay for human Constitutive Androstane Receptor (CAR) (AID 2282969; active means hit-call score of the fitted dose curve at least 0.9, where 1 is the maximum;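 further: activators raise reporter mRNA above DMSO so AC50 marks induction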). The conditions noted are these: HepG2 Attagene TRANS-FACTORIAL CAR reporter. Summed up:
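Readout is reporter mRNA induction, quantified by fluorescent primer extension and capillary electrophoresis after RT-PCR. Cells were HepG2 transiently carrying chimeric NR-Gal4 constructs with GAL4-UAS reporters, treated for 24 h; activity scored upward from DMSO.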

Test [6] addresses Estrogen receptor (Homo sapiens) (UniProt P03372). Nature of the test: ATG_ERa_TRANS: Attagene TRANS-FACTORIAL HepG2 Assay for human Estrogen Receptor alpha (ERa) (AID 2282970; active means hit-call score of the fitted dose curve at least 0.9, where 1 is the maximum). The conditions noted are these: HepG2 Attagene TRANS ERa GAL4 reporter, mRNA. The essentials:
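Human liver HepG2, transient transfection of multiple GAL4-UAS reporter units; TRANS format (exogenous NR-Gal4 chimera). 24 h dosing. Readout: reporter mRNA, RT-PCR, 6-FAM primer extension, HpaI digest, capillary electrophoresis. Positive direction vs DMSO.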

Test [7] addresses X-box-binding protein 1 (Homo sapiens) (UniProt P17861). Nature of the test: ATG_Xbp1_CIS: Attagene CIS-FACTORIAL HepG2 Assay for human X-box Binding Protein 1 (XBP1) (AID 2282972). The conditions noted are these: HepG2 XBP1 cis-element reporter, Attagene multiplex; actives raise or lower the signal. The essentials: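 HepG2 cells transiently transfected with cis-regulated multiple reporter transcription units; endogenous transcription factor activity measured 24 hours after chemical dosing. Reporter mRNA quantified by RT-PCR, 6-FAM primer extension, HpaI digestion and capillary electrophoresis; bidirectional fitting versus DMSO.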

A short description of test [8]: ATG_GAL4_TRANS: Attagene TRANS-FACTORIAL HepG2 Assay for GAL4 (Internal Marker) (AID 2282976; active means hit-call score of the fitted dose curve at least 0.9, where 1 is the maximum). The conditions noted are these: HepG2 Attagene TRANS GAL4 internal marker reporter. Summed up:
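First, HepG2 cells were transfected with reporter units under GAL4-UAS control. Next, they were treated with chemical for 24 h. Finally, RNA was reverse-transcribed, PCR-amplified, FAM-labelled and resolved by capillary electrophoresis, with induction scored against DMSO.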

Test [9] is described as follows: ATG_M_19_TRANS: Attagene TRANS-FACTORIAL HepG2 Assay for M19 Transcription Factor (Internal Marker) (AID 2282974; active means hit-call score of the fitted dose curve at least 0.9, where 1 is the maximum). The conditions noted are these: HepG2 Attagene TRANS-FACTORIAL M19 internal marker reporter. Summed up: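 HepG2 transiently transfected with GAL4-UAS multiplex reporter constructs, exposed 24 h; reporter RNA quantified by RT-PCR, 6-FAM labeling, HpaI digestion and capillary electrophoresis; internal background marker fitted upward versus DMSO.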

Test [10] addresses Steroid hormone receptor ERR1 (Homo sapiens) (UniProt P11474). Nature of the test: ATG_ERRa_TRANS: Attagene TRANS-FACTORIAL HepG2 Assay for human Estrogen-Related Receptor alpha (ERRa) (AID 2282971; active means hit-call score of the fitted dose curve at least 0.9, where 1 is the maximum). The conditions noted are these: HepG2 Attagene TRANS reporter, ERRa transactivation. Summed up: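 Reporter transcript induction was quantified by RT-PCR and capillary electrophoresis of FAM-labelled, HpaI-cut products after 24 h treatment of HepG2 cells carrying transiently transfected GAL4-UAS reporter units and an exogenous ERRa-Gal4 fusion; activity scored as increase over DMSO.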

Results filed as inconclusive are left out. Active and inactive are the calls of the source. How the source made its calls, unless noted: active means hit-call score of the fitted dose curve at least 0.9, where 1 is the maximum; inactive means score below 0.9.

In general, AC50 refers to the concentration at which the activity in the assay is half-maximal.

Nuclear receptor subfamily 1 group I member 3 (Homo sapiens), sequence (Q14994 whole entry, looked up, the tested form may be a part): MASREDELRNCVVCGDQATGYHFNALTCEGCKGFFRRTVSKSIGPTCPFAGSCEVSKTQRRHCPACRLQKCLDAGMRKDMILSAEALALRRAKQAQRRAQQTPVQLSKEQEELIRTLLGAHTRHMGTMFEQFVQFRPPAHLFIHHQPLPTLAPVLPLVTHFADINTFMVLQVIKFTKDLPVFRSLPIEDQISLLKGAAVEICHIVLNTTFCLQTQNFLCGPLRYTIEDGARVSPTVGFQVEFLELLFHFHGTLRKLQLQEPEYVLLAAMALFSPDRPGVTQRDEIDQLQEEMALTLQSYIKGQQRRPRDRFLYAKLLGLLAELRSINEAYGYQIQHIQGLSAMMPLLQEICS
Estrogen receptor (Homo sapiens), sequence (P03372 whole entry, looked up, the tested form may be a part): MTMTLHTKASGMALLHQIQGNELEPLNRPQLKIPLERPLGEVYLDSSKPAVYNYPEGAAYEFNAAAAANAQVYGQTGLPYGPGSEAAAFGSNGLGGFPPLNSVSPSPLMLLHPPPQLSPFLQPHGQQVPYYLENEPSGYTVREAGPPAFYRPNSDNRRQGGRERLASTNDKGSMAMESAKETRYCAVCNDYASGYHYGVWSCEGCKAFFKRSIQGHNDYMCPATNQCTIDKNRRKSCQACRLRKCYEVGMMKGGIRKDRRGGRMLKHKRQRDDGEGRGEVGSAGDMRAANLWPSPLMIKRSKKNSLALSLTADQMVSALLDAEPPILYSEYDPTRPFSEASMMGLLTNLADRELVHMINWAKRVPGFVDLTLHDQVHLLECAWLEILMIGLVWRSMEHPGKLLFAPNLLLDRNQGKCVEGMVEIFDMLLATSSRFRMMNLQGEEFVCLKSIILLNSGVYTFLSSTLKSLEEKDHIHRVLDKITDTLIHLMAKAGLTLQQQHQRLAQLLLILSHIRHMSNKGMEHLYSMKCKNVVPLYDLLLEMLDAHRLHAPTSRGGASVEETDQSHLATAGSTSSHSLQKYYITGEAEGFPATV
X-box-binding protein 1 (Homo sapiens), sequence (P17861 whole entry, looked up): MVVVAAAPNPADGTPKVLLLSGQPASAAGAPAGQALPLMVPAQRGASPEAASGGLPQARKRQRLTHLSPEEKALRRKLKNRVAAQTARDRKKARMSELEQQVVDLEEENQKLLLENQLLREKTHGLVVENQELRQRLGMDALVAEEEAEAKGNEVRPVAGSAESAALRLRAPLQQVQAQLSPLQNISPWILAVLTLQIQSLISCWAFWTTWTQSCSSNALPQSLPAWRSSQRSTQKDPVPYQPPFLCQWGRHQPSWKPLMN
Steroid hormone receptor ERR1 (Homo sapiens), sequence (P11474 whole entry, looked up, the tested form may be a part): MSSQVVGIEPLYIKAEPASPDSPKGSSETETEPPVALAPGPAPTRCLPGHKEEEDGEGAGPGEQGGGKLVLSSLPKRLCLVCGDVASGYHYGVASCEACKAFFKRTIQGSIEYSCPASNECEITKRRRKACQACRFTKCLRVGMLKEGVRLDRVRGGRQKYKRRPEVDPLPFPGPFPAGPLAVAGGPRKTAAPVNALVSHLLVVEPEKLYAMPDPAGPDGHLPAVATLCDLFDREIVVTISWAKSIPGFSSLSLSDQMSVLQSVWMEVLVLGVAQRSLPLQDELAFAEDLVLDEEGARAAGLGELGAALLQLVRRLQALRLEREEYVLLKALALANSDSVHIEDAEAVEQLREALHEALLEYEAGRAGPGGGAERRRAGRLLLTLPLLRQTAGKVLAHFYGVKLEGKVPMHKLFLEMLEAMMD

`CC(C)CC(=O)OCc1ccccc1`: the compound was classed as inactive in test [1], in test [2], in test [3], in test [4], in test [5] and in test [6]. The compound was classed as inactive in test [7] and in test [8].

For the compound `CC(=O)OC1CCCCC1C(C)(C)C` (stereo not drawn), the compound was classed as inactive in [1], in test [2], in test [3], in [4], in [5] and in [6]. Also, the result in [7] and in test [9] was inactive.

On to `CC(C)=CCCC(C)=CC#N`, for which the compound was classed as inactive in [1], in test [2], in [3], in test [4], in test [5] and in [6]. The call in test [7] and in test [9] was inactive.

Consider `CCN1CCCC1=O`, for which the result in [1], in [2], in [3] and in test [4] was inactive.

Regarding `CCCCOCC(C)O` (stereo not drawn), the call in test [1], in test [2], in test [3], in [4], in test [5] and in [6] was inactive. The call in [7] was inactive.

`C=CC(=O)OCC(C)OCC(C)OCC(C)OC(=O)C=C` (stereo not drawn): the AC50 in test [1] is 71.5 µM (active); in test [3], 143 µM (active); in [4] it was 6.27 µM (active). Besides, the result in test [2], in test [5] and in test [8] was inactive.

With `O=S(=O)(O)c1ccc(N=Nc2c(O)ccc3ccccc23)cc1`, the outcome in [1], in test [2], in test [3], in test [4], in [5] and in test [6] was inactive. The call in test [7] and in test [9] was inactive.

Turning to `CC1C(C)(C)C2=C(C(=O)CCC2)C1(C)C` (stereo not drawn), the compound was classed as inactive in test [1], in test [2], in [3], in test [4], in [5] and in test [10]. Further, the call in test [7] and in [9] was inactive. Moreover, the AC50 in test [6] was 11.5 µM (active).

For the compound `Cc1c(O)cccc1O`, the result in test [1], in test [2], in test [3], in test [4], in test [5] and in test [7] was inactive. Also, in test [8], the compound was classed as inactive. Moreover, the AC50 in test [6] is 46.1 µM (active).

`c1ccc2sc(SSN3CCOCC3)nc2c1`: the compound was called inactive in [1], in test [2], in [3], in [4] and in test [6]. Moreover, the AC50 in test [7] was 100 µM (active).

With `C=Cc1ccc(OC(C)=O)cc1`, the compound was classed as inactive in test [1], in test [2], in test [3], in test [4] and in test [9]. Also, the AC50 in test [6] was 31.6 µM (active); in [7] it was 53.7 µM (active).

For the compound `CCC1(C)C(=O)N(Cl)C(=O)N1Cl` (stereo not drawn), the AC50 is 52.2 µM (active) in test [1], 32.4 µM (active) in test [4] and 47.1 µM (active) in test [7]. Also, the result in [2], in test [3], in test [6], in test [9] and in [8] was inactive.

As to `COC(C=C(C)CCC=C(C)C)OC`, the compound was classed as inactive in test [1], in [2], in test [3], in test [6], in test [7] and in [9]. In test [8], the call was inactive. In addition, the AC50 in test [4] was 76.7 µM (active).

As for `COc1ccc(-c2coc3cc(O)cc(O)c3c2=O)cc1`, the result in test [1], in [2], in test [3], in [9] and in test [8] was inactive. The AC50 in test [4] was 27 µM (active); in test [6], 0.432 µM (active); in test [7] it was 100 µM (active).

`CC(CC=O)CC(C)(C)C` (stereo not drawn): the call in test [1], in test [2], in [3], in test [4], in test [6] and in test [7] was inactive. Besides, the compound was called inactive in test [9].

Consider `O=C(O)C1CCC(C(=O)O)CC1` (stereo not drawn), for which the compound was called inactive in test [1], in test [2], in test [3], in test [4], in test [6] and in test [7].

`Cn1cccc1`: the compound was called inactive in test [1], in test [2], in test [3], in [4], in [6] and in [7]. For the same compound, in test [9], the compound was called inactive.

Regarding `CCCCCCCCCC(C)=O`, the compound was called inactive in test [1], in test [2], in test [3], in [4], in [6] and in [7]. Further, the outcome in [9] was inactive.

Regarding `O=C(Nc1ccccc1)c1cc(Cl)ccc1O`, the outcome in [1], in test [2], in test [6] and in [9] was inactive. In addition, the AC50 in [3] was 52.5 µM (active); in [4], 6.51 µM (active); in test [7] it was 4.18 µM (active).

`CC(C)OC(=O)c1ccccc1`: the call in [1], in [2], in test [3], in [4], in test [6] and in test [7] was inactive.

Turning to `Oc1ccccc1Cc1ccccc1O`, the AC50 in test [1] was 37.9 µM (active); in test [4], 133 µM (active); in [6], 18.1 µM (active); in [7] it was 144 µM (active). For the same compound, the result in test [2], in [3] and in test [9] was inactive.

As to `O=C(C=Cc1ccccc1)OCCc1ccccc1`, the outcome in [1], in test [2], in test [3], in test [7] and in [9] was inactive. Besides, the results for the AC50 in test [4] and in test [6] were 28 µM (active) and 29.4 µM (active), respectively.

Regarding `CCCCOC(=O)CCC(C)=O`, the compound was classed as inactive in test [1], in test [2], in test [3], in test [4], in [6] and in test [7]. Besides, the call in test [9] was inactive.

Consider `CC(C)C(=O)OCCc1ccccc1`, for which the outcome in test [1], in test [2], in [3], in [4], in [6] and in [7] was inactive. Also, the compound was classed as inactive in test [9] and in test [8].

As to `CC(CCC(=O)O)(c1ccc(O)cc1)c1ccc(O)cc1`, the call in test [1], in test [2], in [3], in test [4], in test [7] and in test [9] was inactive. Moreover, the AC50 in [6] is 16.4 µM (active).

On to `CCCCCCCO`, for which the call in [1], in test [2], in test [3], in test [4], in test [7] and in test [9] was inactive. The AC50 in test [6] is 67.1 µM (active).

As to `Nc1ccnc(=O)[nH]1`, the compound was classed as inactive in [1], in [2], in test [3], in test [4], in test [6] and in test [7]. In addition, the compound was classed as inactive in test [9].

With `CCCCCCCCCCCCc1ccc(O)cc1`, the result in test [1], in [2], in [3], in test [4], in test [7] and in test [9] was inactive. The call in test [8] was inactive. Also, in test [6], the AC50 is 0.0847 µM (active).

On to `CC(=O)/C=C/C1C(C)=CCCC1(C)C` (stereo not drawn), for which the compound was classed as inactive in test [1], in test [2], in [3], in test [7] and in [9]. The AC50 in test [4] is 13.3 µM (active); in test [6], 24.2 µM (active).

These data come from PubChem BioAssay (EPA / NIEHS).
